Experimental data as given in PubChem BioAssay.
Results with a measured potency or affinity are listed apart. Values without a mark were called inactive. Active and inactive are the calls of the source. The rule behind the calls is not given here.

Test: A2780 ovarian cancer cell cytotoxicity, dose response, cytotoxicity control, plate reader, dry powder samples (AID 743046);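 note: 0% = neutral control wells and -100% = cytotoxic reference compound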
Settings: series mostly up to 35 µM; activity change, negative = cytotoxicity: at the top concentration

Structure (SMILES)	activity change, negative = cytotoxicity	outcome
C[C@H]1CCCCO[C@H](CN(C)Cc2ccc(Cl)c(Cl)c2)[C@@H](C)CN([C@@H](C)CO)C(=O)c2cc(NC(=O)Nc3ccc(F)cc3)ccc2O1	-22.4%	
C[C@@H]1CN([C@@H](C)CO)C(=O)c2c(c3ccccc3n2C)-c2ccccc2CO[C@H]1CN(C)C(=O)Nc1ccc2c(c1)OCO2	18.5%	
C[C@@H]1CCCCO[C@H](CN(C)Cc2ccc(C(F)(F)F)cc2)[C@H](C)CN([C@@H](C)CO)C(=O)c2cc(NC(=O)Nc3ccc(F)cc3)ccc2O1	3.93%	
C[C@H](CO)N1C[C@H](C)[C@H](CN(C)S(=O)(=O)c2cccs2)OCCCC[C@H](C)Oc2ccc(NC(=O)NC3CCCCC3)cc2C1=O	11.9%	
C[C@H]1CCCCO[C@@H](CN(C)S(=O)(=O)c2cccs2)[C@@H](C)CN([C@@H](C)CO)C(=O)c2cc(NC(=O)NC3CCCCC3)ccc2O1	12.2%	
C[C@@H]1CN([C@H](C)CO)C(=O)c2cc(NS(=O)(=O)c3ccc(F)cc3)ccc2O[C@@H]1CN(C)Cc1ccc(C(F)(F)F)cc1	-7.17%	
C[C@@H]1CCCCO[C@H](CN(C)C(=O)Cc2ccccc2)[C@H](C)CN([C@@H](C)CO)C(=O)c2cc(NC(=O)Nc3ccc(C(F)(F)F)cc3)ccc2O1	21.3%	
C[C@H](CO)N1C[C@H](C)[C@@H](CN(C)C(=O)NC2CCCCC2)Oc2cc(C#Cc3ccc(F)cc3)ccc2S1(=O)=O	5.44%	
C[C@@H]1CCCCO[C@H](CN(C)C)[C@H](C)CN([C@H](C)CO)C(=O)c2cc(NC(=O)Nc3cccc4ccccc34)ccc2O1	-2.77%	
C[C@@H]1CCCCO[C@@H](CN(C)S(=O)(=O)c2ccc(Cl)cc2)[C@H](C)CN([C@@H](C)CO)C(=O)c2cc(NS(=O)(=O)c3ccc(Cl)cc3)ccc2O1	-4.82%	
C[C@H](CO)N1C[C@H](C)[C@@H](CN(C)Cc2ccc(Oc3ccccc3)cc2)OCc2ccccc2-c2c(n(C)c3ccccc23)C1=O	13.9%	
C[C@@H]1CN([C@@H](C)CO)C(=O)c2cc(NC(=O)Nc3ccc4c(c3)OCO4)ccc2O[C@@H]1CN(C)C(=O)Nc1ccc(C(F)(F)F)cc1	4.9%	
C[C@@H]1CN([C@@H](C)CO)C(=O)c2cc(NS(=O)(=O)c3ccccc3)ccc2O[C@@H](C)CCCCO[C@@H]1CN(C)Cc1ccc(C(F)(F)F)cc1	18.8%	
C[C@@H]1CN([C@@H](C)CO)C(=O)Cc2cc(NC(=O)Nc3ccc(C(F)(F)F)cc3)ccc2O[C@H]1CN(C)S(=O)(=O)c1ccc(F)cc1	25.4%	
C[C@@H]1CCCCO[C@H](CN(C)Cc2ccc(C(F)(F)F)cc2)[C@H](C)CN([C@H](C)CO)C(=O)c2cc(NC(=O)Nc3ccc(F)cc3)ccc2O1	-7.34%	
CN1c2ccc(C#Cc3cccnc3)cc2[C@@H]2[C@@H](CCN2C(=O)Cc2cccnc2)[C@@H]1CO	-0.909%	
COc1ccc(NC(=O)Nc2ccc3c(c2)C(=O)N([C@@H](C)CO)C[C@@H](C)[C@@H](CN(C)Cc2ccc(C(F)(F)F)cc2)OCCCC[C@@H](C)O3)cc1	5.21%	
O=C(Nc1ccc(C(F)(F)F)cc1)N1C[C@@H]2N[C@H](C1)C2c1ccc(-c2ccccc2)cc1 (stereo not given in full)		inactive
C[C@H]1CN([C@@H](C)CO)C(=O)CCCn2nncc2CO[C@@H]1CN(C)C(=O)Nc1ccc(-c2cccs2)cc1	-14.4%	
CCCN(C)C[C@H]1OCCCC[C@@H](C)Oc2ccc(NC(=O)c3ccccc3)cc2C(=O)N([C@H](C)CO)C[C@H]1C	26.7%	

Structure (SMILES)	activity change, negative = cytotoxicity	outcome
CC(C)CC#Cc1ccc2c(c1)O[C@@H](CN(C)Cc1ccncc1)[C@H](C)CN([C@@H](C)CO)S2(=O)=O	67.8%	
C[C@@H]1CN([C@H](C)CO)C(=O)c2cc(NC(=O)Nc3ccc(F)cc3)ccc2O[C@@H](C)CCCCO[C@H]1CN(C)C(=O)Nc1ccc(F)cc1	1.52%	
Cc1ccc(S(=O)(=O)N(C)C[C@H]2OCCCC[C@@H](C)Oc3ccc(NS(=O)(=O)c4ccc(F)cc4)cc3C(=O)N([C@@H](C)CO)C[C@H]2C)cc1	-7.65% [at 30 µM]	
C[C@H]1CCCCO[C@@H](CN(C)C)[C@@H](C)CN([C@@H](C)CO)C(=O)c2cc(NC(=O)Nc3ccc(C(F)(F)F)cc3)ccc2O1	-9.93%	
Cc1ccc(S(=O)(=O)Nc2ccc3c(c2)C(=O)N([C@@H](C)CO)C[C@@H](C)[C@@H](CN(C)Cc2ccc(C(F)(F)F)cc2)OCCCC[C@@H](C)O3)cc1	-21.3%	
COc1ccccc1-c1ccc2c(c1)[C@H]1[C@H](CCN1S(=O)(=O)c1ccccc1F)[C@H](CO)N2	14.4%	
COc1ccccc1-c1ccc2c(c1)O[C@H](CN(C)Cc1ccc3c(c1)OCO3)[C@H](C)CN([C@@H](C)CO)S2(=O)=O	28.9%	
COc1ccc(S(=O)(=O)N2CCCCN3[C@H](C2)[C@H](c2ccc(C#CC(C)C)cc2)[C@@H]3CO)cc1	36.5%	
C[C@@H]1CCCCO[C@H](CN(C)CC2CCCCC2)[C@H](C)CN([C@H](C)CO)C(=O)c2cc(NS(=O)(=O)c3ccc(Cl)cc3)ccc2O1	13.7%	
COc1ccc(S(=O)(=O)N(C)C[C@H]2Oc3ccc(NC(=O)Nc4ccc(C(F)(F)F)cc4)cc3CC(=O)N([C@H](C)CO)C[C@@H]2C)cc1	6.27%	
COc1ccc(S(=O)(=O)N2CCCCN3[C@H](C2)[C@@H](c2ccc(C#CC(C)C)cc2)[C@@H]3CO)cc1	6.58%	
COc1ccc(NC(=O)Nc2ccc3c(c2)CC(=O)N([C@@H](C)CO)C[C@@H](C)[C@@H](CN(C)Cc2ccc(Oc4ccccc4)cc2)O3)cc1	15.2%	
C[C@@H]1CCCCO[C@H](CN(C)Cc2ccc(Cl)c(Cl)c2)[C@@H](C)CN([C@@H](C)CO)C(=O)c2cc(NS(=O)(=O)c3ccc(Cl)cc3)ccc2O1	-1.46%	
C[C@H](CO)N1C[C@H](C)[C@@H](CN(C)C(=O)Nc2ccc(F)cc2)OCc2ccccc2-c2c(n(C)c3ccccc23)C1=O	-7.18%	
C[C@H](CO)N1C[C@H](C)[C@H](CN(C)C(=O)NC2CCCCC2)Oc2cc(C#Cc3ccc(F)cc3)ccc2S1(=O)=O	5.31%	
C[C@H]1CCCCO[C@H](CN(C)S(=O)(=O)c2ccc(Cl)cc2)[C@@H](C)CN([C@@H](C)CO)C(=O)c2cc(NS(=O)(=O)c3ccc(Cl)cc3)ccc2O1	-7.24%	
C[C@@H]1CCCCO[C@H](CN(C)C(=O)Nc2ccc(C(F)(F)F)cc2)[C@H](C)CN([C@@H](C)CO)C(=O)c2cc(NS(=O)(=O)c3ccc(Cl)cc3)ccc2O1	-13.1%	
C[C@H](CO)N1C[C@H](C)[C@@H](CN(C)Cc2ccc(Cl)c(Cl)c2)OCCCC[C@H](C)Oc2ccc(NC(=O)Nc3ccccc3)cc2C1=O	-17.7%	
C[C@@H]1CN([C@@H](C)CO)C(=O)c2cc(NC(=O)c3ccccc3)ccc2O[C@@H](C)CCCCO[C@H]1CN(C)Cc1ccc(C(F)(F)F)cc1	-32.6%	
Cc1ccc(S(=O)(=O)Nc2ccc3c(c2)C(=O)N([C@H](C)CO)C[C@H](C)[C@H](CN(C)C(=O)c2ccccc2)OCCCC[C@H](C)O3)cc1	1.36%	
